Bioassay records deposited in PubChem by The Scripps Research Institute Molecular Screening Center.
Shown are actives, neighbours in structure and some others; about 3.5% of the full set was active somewhere.
MITF primary: inhibitors of human MITF; AID 1259374; O75030; AlphaScreen MITF homodimerization, bead proximity signal; hit rate 0.91% among 650,000; inhibition, % at 2.6 µM; in the data active means inhibition above about 50%;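 further: 0% = vehicle wells with protein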
FBW7 act: human FBW7 E3 ligase activation, primary screen; AlphaScreen FBW7–phospho-cyclin E peptide binding, activator screen; normalized activity (activation), % at 26.1 µM; hit rate 0.13% among 650,000; AID 1259310; in the data active means normalized activity above about 1.9%;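 further: purified mutant Fbw7 with reduced substrate affinity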
TEAD-YAP inh: TEAD-YAP interaction inhibition; HEK-TIYL cells, TEAD-Gal4/YAP UAS-luciferase luminescence; hit rate 1.4% among 640,000; inhibition, % at 9.12 µM; AID 1259422; in the data active means inhibition above about 32%;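 further: 0% = median of test compound wells and 100% = reference inhibitor wells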
GPR151 activ: human GPR151 activation | activation, % at 11.2 µM | AID 1508602 | PathHunter beta-arrestin GPR151 cells, luminescence | hit rate 1% among 650,000 | Q8TDV0; in the data active means activation above about 4.9%;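 further: 0% = median of compound wells and 100% = cells with positive control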
Target sequence (Q8TDV0 whole entry, looked up): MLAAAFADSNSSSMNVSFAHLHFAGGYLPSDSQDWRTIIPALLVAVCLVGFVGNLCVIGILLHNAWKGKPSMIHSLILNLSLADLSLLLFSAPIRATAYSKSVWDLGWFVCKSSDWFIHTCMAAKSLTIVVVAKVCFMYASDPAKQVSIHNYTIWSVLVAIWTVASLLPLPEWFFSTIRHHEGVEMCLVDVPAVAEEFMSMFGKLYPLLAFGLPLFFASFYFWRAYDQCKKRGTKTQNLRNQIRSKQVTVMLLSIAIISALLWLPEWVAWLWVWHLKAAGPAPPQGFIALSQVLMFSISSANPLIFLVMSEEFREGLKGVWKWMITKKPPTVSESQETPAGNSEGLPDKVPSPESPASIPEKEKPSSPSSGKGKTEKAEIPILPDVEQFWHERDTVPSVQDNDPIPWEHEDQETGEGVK
Active calls of the source: *.

SMILES | MITF primary | FBW7 act | TEAD-YAP inh | GPR151 activ
O=C(CCl)N(C1CCCCC1)C1CCS(=O)(=O)C1 (centres undefined) | 0 | 0 | 70* | 1
Cn1c2c(c(=O)n(C)c1=O)C(C(F)(F)F)(C(F)(F)F)N=C(c1ccccc1)N2 | 1 | 0 | 2 | 3
CC(C)(C)OC(=O)N/N=C\c1ccc(OC(=O)c2ccco2)cc1 | 11 | 0 | 59* | 3
Oc1cccc(-c2cnn3c(NCC4CC4)ccnc23)c1 | -7 | 0 | 98* | -1
O=C(N/N=C/c1cc(Cl)ccc1O)C(=O)Nc1ccccc1OC(F)(F)C(F)F | -6 | 0 | 79* | 1
O=C1c2cccc(N3CCCC(C(=O)N4CCC[C@H]4CO)C3)c2C(=O)N1C1CCCC1 (some centres undefined) | 4 | 0 | -31 | 2
O=Cc1ccccc1OCc1ccc2c(c1)OCO2 | 7 | 0 | -51 | -4
CCOc1cccc(/C=N/NC(=O)c2cc(-c3ccco3)[nH]n2)c1O | 29 | -1 | 39* | 2
CCOC(=O)c1cnc2c(C)c(C)ccc2c1NCc1ccco1 | 6 | 0 | -10 | 3
CCCCOC(=O)COc1ccc2c(CCC)cc(=O)oc2c1 | -8 | 0 | 8 | 0
Cc1[nH]c2ccccc2c1C(=O)CN(C)C | -9 | 0 | -10 | -1
O=C(O)c1cccc(COc2ccc(CO)cc2)c1 | -21 | 0 | 79* | -8
CN(C)c1cccc(Nc2nccc(Nc3ccc(N4CCOCC4)cc3)n2)c1 | 4 | 0 | 39* | 2
CCOc1ccc(/C=C2\SC(=S)N(CCCC(=O)O)C2=O)cc1 | 2 | 0 | 79* | -1
CCc1ccc(C(=O)N/N=C/c2cc(Br)c(O)c(Br)c2O)nc1 | 67* | -1 | 72* | -1
COC(=O)c1c2c(n3cc4ccccc4cc13)C(=O)c1ccccc1C2=O | 87* | 0 | -5 | 1
Cc1cnc(NCc2ccc3c(c2)OCO3)nc1Nc1ccc2c(c1)OCO2 | -1 | 0 | 4 | 1
O=C(O)C1CC1C(=O)N1CCCC1c1nc(-c2ccc(Cl)cc2)c2ccccn12 (centres undefined) | -19 | 0 | -3 | 0
CC(=O)c1cccc(-c2nc3ncnc(Nc4ccc(Oc5ccccc5)cc4)c3[nH]2)c1 | 4 | 0 | -2 | 3
CNC(=O)c1ccccc1Nc1cc(NC(=O)Cc2ccsc2)ncc1C(F)(F)F | -9 | 0 | 77* | 0
C/C=C/C(=O)Nc1ccc(-c2ccc(NC(=O)/C=C/C)c(OC)c2)cc1OC | 8 | 1 | 61* | 0
COc1cc(NC(=O)c2cccc(-c3ccc(N4CCOCC4)nc3)c2)cc(OC)c1OC | 9 | 0 | -42 | -2
COc1ccc(-c2noc(Nc3ccc(C(C)C)cc3)n2)cc1 | 15 | 1 | -11 | -1
CCOc1ccc(C(=O)n2nc(N)c3cc4cc(OC)ccc4nc32)cc1OCC | 7 | 0 | 52* | 2
N#CCc1ccc(NC(=O)COc2cccc(Br)c2)cc1 | 0 | 0 | -13 | 3
SMILES | MITF primary | FBW7 act | TEAD-YAP inh | GPR151 activ
CC(c1ccc([N+](=O)[O-])cc1)c1nc(-c2ccccn2)no1 (centres undefined) | 7 | 1 | 67* | 0
CCOC(=O)c1ccc(OCCCN2CCCCCC2)cc1 | 17 | -1 | 6 | 0
O=C(O)c1ccc(S(=O)(=O)c2ccc3c(c2)C(=O)N(c2ccccc2-c2ccccc2)C3=O)cc1 | 1 | 0 | -6 | 0
CCC1CN(CCNC(=O)CC2=CCCCC2)Cc2cc(OC)ccc2O1 (centres undefined) | 10 | 0 | 4 | -1
c1ccc2c(c1)CC/C2=N/Nc1ccc2ccccc2n1 | 12 | 0 | 74* | -1
COc1cc(C(=O)Oc2ccc3c(=O)c(Oc4ccc(C(C)(C)C)cc4)coc3c2)cc(OC)c1OC | -6 | 0 | 80* | -1
O=C(N/N=C/c1ccc(F)cc1)c1cc2sccc2[nH]1 | 17 | 0 | 49* | -1
CCn1nnc2c(Nc3ccc(OC)c(OC)c3)ncnc21 | -11 | 0 | -24 | -1
Cc1[nH]c2ccccc2c1C(=O)CCl | 18 | 2.3* | 5 | -2
N#Cc1nc2ccccc2nc1C(C#N)S(=O)(=O)c1ccc(F)cc1 (centres undefined) | 0 | 0 | -1 | 3
CCCc1ccc(-c2ccc(C(=O)Nc3nnc(SCC)s3)cc2)nc1 | -1 | 0 | 2 | 2
COC(=O)[C@@H]1CCCN1C(=O)c1c(CC2CCCC2)n(Cc2cccnc2)c(C)cc1=O | 2 | 0 | -11 | 1
CCOc1ccccc1N1CC(C(=O)Nc2ccc(F)cc2)CC1=O (centres undefined) | -2 | 0 | 13 | 2
